# Measurements taken from PubChem BioAssay (Tox21).
# Results filed as inconclusive are left out. Activity calls are given as the source filed them. Calls come from the whole dose curve; as a rule, active = well fitted cell-killing curve with a large enough effect in the repeat runs; inconclusive = weak or mixed curves; inactive = no such curve, though single readings can be large or run the other way.
# Test: qHTS assay to identify small molecule antagonists of the peroxisome proliferator-activated receptor delta (PPARd) signaling pathway - cell viability counter screen (AID 743213); note: nearly all actives have a fitted effect of over 50% in size
# Details: PPARd-bla HEK293H viability, CellTiter-Glo luminescence, 17 h; series mostly up to 62 µM
# Source text: U.S. Tox21 Program National Center for Advancing Translational Sciences [NCATS] NIH Chemical Genomics Center [NCGC] U.S. Environmental Protection Agency [EPA] National Institutes of Environmental Health Sciences [NIEHS] National Toxicology Program [NTP] U.S. Food and Drug Administration [FDA] Tox21 Assay Overview: The peroxisome proliferator-activated receptors (PPARs) are lipid-activated transcription factors of the nuclear receptor superfamily with three distinct subtypes namely PPAR alpha, PPAR delta (PPARd) and PPAR gamma. All these subtypes heterodimerizes with Retinoid X receptor (RXR) and have different physiological functions. […] To identify the compounds that inhibit PPAR-delta signaling, GeneBLAzer PPAR delta UAS-bla HEK293H cell line (Invitrogen, Carlsbad, CA, USA) containing a beta-lactamase reporter gene under the control of an Upstream Activator Sequence (UAS) was used to screen the Tox21 compound library. The cytotoxicity of the Tox21 compound library against the PPARd-bla cell line was tested in parallel by measuring the cell viability using CellTiter-Glo assay (Promega, Madison, WI) in the same wells.
# Tox21 Assay Protocol Summary: PPARd-bla cells were dispensed at 3000 cells/5uL/well in 1536-well black wall/clear bottom plates using a Multidrop Combi (Thermo Fisher Scientific, Waltham, MA) dispenser. After the assay plates were incubated at 37 C and 5% CO2 for 5 h, 23 nL of compounds dissolved in DMSO, positive controls or DMSO only was transferred to the assay plate by a Pintool station (Kalypsys, San Diego, CA), followed by addition of 1ul L165041 (300 nM, final concentration in the wells). The assay plates were incubated at 37 C for 17 h, and then 1 uL of LiveBLAzerTM B/G FRET substrate was added using a Bioraptr Flying Reagent Dispenser (FRD) workstation (Beckman Coulter, Indianapolis, IN, USA). The assay plates were incubated at room temperature for 2 h and fluorescence intensity was measured by an Envision plate reader (PerkinElmer, Shelton, CT). For cell viability readout that measures cytotoxicity, 3 ul/well of CellTiter-Glo reagent was added into the assay plates using a Bioraptr FRD. After 30 min incubation at room temperature, the luminescence intensity in the plates was measured using a ViewLux plate reader (PerkinElmer).
row,SMILES,outcome
1,NCCS,inactive
2,CCO[Si](CCCS)(OCC)OCC,inactive
3,COC(=O)c1ccccc1C(=O)c1ccc(OCCN2CCCCC2)cc1,inactive
4,CC1(CO)CN(c2ccccc2)NC1=O (stereo not given),inactive
5,COc1cc2c(cc1OC)[C@@H]1CC(=O)[C@@H](CC(C)C)CN1CC2,inactive
6,CCCC/C=C\CCCCCCCCCC=O,inactive
7,Nc1ccc(S(=O)(=O)Nc2ccc(Cl)nn2)cc1,inactive
8,CC1=CCC(C(C)C)=CC1,inactive
9,CCOC(=O)CC(=O)c1ccccc1,inactive
10,COCCOCCOCCOCCOCCO,inactive
11,CCc1ccc(C=O)cc1,inactive
12,O=C(CCN1CCN(CCO)CC1)N1c2ccccc2Sc2ccc(C(F)(F)F)cc21,inactive
13,COc1cc(N)ccc1C,inactive
14,O=P(O)(O)OP(=O)(O)O,inactive
15,Cc1ccccc1C(=O)Nc1ccc(C(=O)N2CCCC(N(C)C)c3ccccc32)cc1 (stereo not given),inactive
16,CC(=O)/C=C/C1C(C)=CCC(C)C1(C)C (stereo not given),inactive
17,O=C1c2ccccc2C(=O)N1CCl,inactive
18,CCCCCCN,inactive
19,CC1(C)S[C@@H]2[C@H](N=CN3CCCCCC3)C(=O)N2[C@H]1C(=O)O,inactive
20,O=C(O)c1ccc(Cl)cc1Cl,inactive

row,SMILES,outcome
1,N[C@@H](COP(=O)(O)O)C(=O)O,inactive
2,Cc1cc(Cl)c(C)cc1Cl,inactive
3,CCNC(=O)C1CC(C)CCC1C(C)C (stereo not given),inactive
4,N[C@@H](CCC(=O)N[C@@H](CS)C(=O)NCC(=O)O)C(=O)O,inactive
5,Nc1ccc2cc(S(=O)(=O)O)cc(O)c2c1,inactive
6,O=C(CCNNC(=O)c1ccncc1)NCc1ccccc1,inactive
7,O=C(NCCc1c[nH]c2ccccc12)c1cccnc1,inactive
8,CN(C)c1ccc(C=O)cc1,inactive
9,COc1ccc2c(c1)C(=O)N(CCc1ccc(S(=O)(=O)NC(=O)NC3CCCCC3)cc1)C(=O)C2(C)C,inactive
10,c1ccc2c(c1)ccc1c3ccccc3ccc21,inactive
11,C=C(C)C(=O)OCCNC(C)(C)C,inactive
12,CCOC(=O)/C=C/c1ccccc1,inactive
13,O=Cc1ccc(Cl)c(Cl)c1,inactive
14,C=CC(OCC)OCC,inactive
15,Cc1ccc2c(c1)OCC(=O)CO2,inactive
16,COc1ccc(C2CNC(=O)C2)cc1OC1CCCC1 (stereo not given),inactive
17,CC(C)C(=O)OCc1cccc(OC(=O)[C@@H]2N3C(=O)[C@@H](NC(=O)Cc4ccccc4)[C@H]3SC2(C)C)c1,inactive
18,CC(=C(CCOC(=O)C(C)C)SSC(CCOC(=O)C(C)C)=C(C)N(C=O)Cc1cnc(C)nc1N)N(C=O)Cc1cnc(C)nc1N,inactive
19,N#Cc1ccc(C(=O)O)cc1,inactive
20,CC(C)=O,inactive
